Measured values reported in PubChem BioAssay (Tox21).
Inconclusive results are not listed. A call without a number means that no potency is given here. Values without a mark were called inactive. Active and inactive are the calls of the source. The call rests on the fitted dose curve; in most records, active means well fitted curve in the direction sought with a large enough effect in the repeat runs; inconclusive means weak or mixed curves; inactive means no such curve, though single readings can be large; an effect the other way counts as inactive or inconclusive.

Tested on: not listed separately
Experiment: qHTS assay to identify small molecule agonists of the constitutive androstane receptor (CAR) signaling pathway - cell viability counter screen (AID 1224836); further: nearly all actives have a fitted effect of over 45% in size
Conditions: HepG2-CYP2B6-hCAR viability, CellTiter-Fluor, 23 h, PK11195 added to every well; series mostly up to 92.4 µM
Summary of the method: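 HepG2-CYP2B6-hCAR, 2500 cells/well, 4 h pre-incubation; cpd 15 conc + PK11195 0.75 uM final; 23 h, 37 C/5% CO2; CellTiter-Fluor, fluorescence.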

Row | SMILES | outcome | viability change, negative = cytotoxic
1 | CC(C)CCCCCCOC(=O)C1CCCCC1C(=O)OCCCCCCC(C)C (stereo not drawn) | inactive | –
2 | Nc1ccc(C(=O)OCC(O)CO)cc1 (stereo not drawn) | inactive | –
3 | CCCC(C)CC (stereo not drawn) | inactive | –
4 | C=CCOC(=O)c1ccc(C(=O)OCC=C)c(C(=O)OCC=C)c1 | inactive | –
5 | C=CC(C)(O)CC/C=C(\C)CC (stereo not drawn) | inactive | –
6 | F[Si-2](F)(F)(F)(F)F | inactive | –
7 | CCOc1ccc(NC(=O)OC(C)C)cc1OCC | inactive | –
8 | COc1ccc(NS(=O)(=O)c2ccc(N)cc2)nn1 | inactive | –
9 | CCN(Cc1cccc(S(=O)(=O)O)c1)c1ccccc1 | inactive | –
10 | CC(=O)c1ccc(OCC(=O)N2CCCCC2)cc1 | inactive | –
11 | CC(C)COC(=O)/C=C/c1ccccc1 | inactive | –
12 | C=C(C)C(=O)OCCCCCCOC(=O)C(=C)C | inactive | –
13 | NC(Cc1c[nH]c2ccccc12)C(=O)O (stereo not drawn) | inactive | –
14 | CCCCCCCCCOCC1CO1 (stereo not drawn) | inactive | –
15 | O=C(/C=C/c1ccccc1)NCCO | inactive | –
16 | CC(C)(CO)[C@@H](O)C(=O)NCCCO | inactive | –
17 | CN=C(NC#N)NCCSCc1csc(N=C(N)N)n1 | inactive | –

Row | SMILES | outcome | viability change, negative = cytotoxic
18 | CCCCCCCCCCCCCC(=O)OC | inactive | –
19 | CC(=O)N1CCN(c2ccc(O)cc2)CC1 | inactive | –
20 | O=S(=O)(O)SSS(=O)(=O)O | inactive | –
21 | Nc1ccnc(=O)[nH]1 | inactive | –
22 | CCCOCCOCCOCCO | inactive | –
23 | CCCCCN(CCCOC)C(=O)C(CCC(=O)O)NC(=O)c1ccc(Cl)c(Cl)c1 (stereo not drawn) | inactive | –
24 | CC(C)C(=O)Nc1cccc(C(F)(F)F)c1 | inactive | –
25 | CCNC(=O)/C=C/c1cccc(Br)c1 | inactive | –
26 | CCOC(=O)CCc1ccccc1 | inactive | –
27 | C1=C\CC/C=C\CC/1 | inactive | –
28 | O=C1c2ccccc2-c2ccccc21 | inactive | –
29 | CN(C1CCCCC1)S(=O)(=O)c1ccccc1N | inactive | –
30 | CCCCCC(=O)OCC | inactive | –
31 | C=CCOCC(CO)(COCC=C)COCC=C | inactive | –
32 | Nc1ccc(/C=C/c2ccc(N)cc2S(=O)(=O)O)c(S(=O)(=O)O)c1 | – | 6.71% [at 0.349 µM]
33 | CCCCC(CC)CNC(=O)CC(C)OC(=O)CCC(=O)O (stereo not drawn) | inactive | –
34 | CC(=O)c1ccc2c(c1)CCCC2 | inactive | –

Tested on: not listed separately
Experiment: qHTS assay to identify small molecule antagonists of the constitutive androstane receptor (CAR) signaling pathway - cell viability counter screen (AID 1224837); further: nearly all actives have a fitted effect of over 45% in size
Conditions: HepG2-CYP2B6-hCAR viability, CellTiter-Fluor, 23 h, co-treated with 50 nM CITCO; series mostly up to 92.4 µM
Summary of the method: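 To flag cytotoxic false antagonists, HepG2 hCAR/CYP2B6-2.2kb cells were treated 23 hr with 15-concentration compound series and 50 nM CITCO at 37 C/5% CO2; CellTiter-Fluor fluorescence was the measured end point.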

Row | SMILES | Potency | activity change, negative = cytotoxicity
35 | CC(C)CCCCCCOC(=O)C1CCCCC1C(=O)OCCCCCCC(C)C (stereo not drawn) | inactive | –
36 | Nc1ccc(C(=O)OCC(O)CO)cc1 (stereo not drawn) | inactive | –
37 | CCCC(C)CC (stereo not drawn) | inactive | –
38 | C=CCOC(=O)c1ccc(C(=O)OCC=C)c(C(=O)OCC=C)c1 | inactive | –
39 | C=CC(C)(O)CC/C=C(\C)CC (stereo not drawn) | inactive | –
40 | F[Si-2](F)(F)(F)(F)F | inactive | –
41 | CCOc1ccc(NC(=O)OC(C)C)cc1OCC | inactive | –
42 | COc1ccc(NS(=O)(=O)c2ccc(N)cc2)nn1 | inactive | –
43 | CCN(Cc1cccc(S(=O)(=O)O)c1)c1ccccc1 | inactive | –
44 | CC(=O)c1ccc(OCC(=O)N2CCCCC2)cc1 | inactive | –
45 | CC(C)COC(=O)/C=C/c1ccccc1 | inactive | –
46 | C=C(C)C(=O)OCCCCCCOC(=O)C(=C)C | inactive | –
47 | NC(Cc1c[nH]c2ccccc12)C(=O)O (stereo not drawn) | inactive | –
48 | CCCCCCCCCOCC1CO1 (stereo not drawn) | inactive | –
49 | O=C(/C=C/c1ccccc1)NCCO | inactive | –
50 | CC(C)(CO)[C@@H](O)C(=O)NCCCO | inactive | –
51 | CN=C(NC#N)NCCSCc1csc(N=C(N)N)n1 | inactive | –

Row | SMILES | Potency | activity change, negative = cytotoxicity
52 | CCCCCCCCCCCCCC(=O)OC | inactive | –
53 | CC(=O)N1CCN(c2ccc(O)cc2)CC1 | inactive | –
54 | O=S(=O)(O)SSS(=O)(=O)O | inactive | –
55 | Nc1ccnc(=O)[nH]1 | inactive | –
56 | CCCOCCOCCOCCO | inactive | –
57 | CCCCCN(CCCOC)C(=O)C(CCC(=O)O)NC(=O)c1ccc(Cl)c(Cl)c1 (stereo not drawn) | inactive | –
58 | CC(C)C(=O)Nc1cccc(C(F)(F)F)c1 | inactive | –
59 | CCNC(=O)/C=C/c1cccc(Br)c1 | inactive | –
60 | CCOC(=O)CCc1ccccc1 | inactive | –
61 | C1=C\CC/C=C\CC/1 | inactive | –
62 | O=C1c2ccccc2-c2ccccc21 | inactive | –
63 | CN(C1CCCCC1)S(=O)(=O)c1ccccc1N | inactive | –
64 | CCCCCC(=O)OCC | inactive | –
65 | C=CCOCC(CO)(COCC=C)COCC=C | inactive | –
66 | Nc1ccc(/C=C/c2ccc(N)cc2S(=O)(=O)O)c(S(=O)(=O)O)c1 | – | 10.1% [at 0.349 µM]
67 | CCCCC(CC)CNC(=O)CC(C)OC(=O)CCC(=O)O (stereo not drawn) | inactive | –
68 | CC(=O)c1ccc2c(c1)CCCC2 | inactive | –

Target: Nuclear receptor subfamily 1 group I member 3 (Homo sapiens) (UniProt Q14994)
Experiment: qHTS assay to identify small molecule antagonists of the constitutive androstane receptor (CAR) signaling pathway (AID 1224838);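 further: HepG2 cells stably expressing hCAR with CYP2B6 luciferase reporter stimulated by CITCO; nearly all actives have a fitted effect of over 40% in size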; further: potency means the concentration at half of the fitted maximal effect
Conditions: HepG2-CYP2B6-hCAR luciferase, CITCO-stimulated, 24 h; series mostly up to 92.4 µM
Summary of the method: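 Human hepatoma HepG2 cells expressing hCAR and a CYP2B6 promoter (2.2 kb) luciferase construct; compound titration (15 points) with 50 nM CITCO final, 24 h at 37 C/5% CO2; luminescence via ONE-Glo after 30 min at room temperature.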

Chain of Nuclear receptor subfamily 1 group I member 3 (Homo sapiens) (Q14994 whole entry, looked up): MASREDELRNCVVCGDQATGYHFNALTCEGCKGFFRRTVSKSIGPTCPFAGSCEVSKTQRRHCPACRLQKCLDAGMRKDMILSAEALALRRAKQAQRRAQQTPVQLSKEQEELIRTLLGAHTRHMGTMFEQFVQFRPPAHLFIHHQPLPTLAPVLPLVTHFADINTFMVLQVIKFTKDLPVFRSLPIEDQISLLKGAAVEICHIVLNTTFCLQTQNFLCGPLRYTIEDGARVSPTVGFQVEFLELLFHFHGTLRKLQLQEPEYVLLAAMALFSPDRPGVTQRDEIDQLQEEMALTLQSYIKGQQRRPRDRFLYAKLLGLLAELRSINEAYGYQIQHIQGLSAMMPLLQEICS

Row | SMILES | Potency | activity, negative = inhibition
69 | C=CCOC(=O)c1ccc(C(=O)OCC=C)c(C(=O)OCC=C)c1 | inactive | –
70 | CCOc1ccc(NC(=O)OC(C)C)cc1OCC | inactive | –
71 | CCN(Cc1cccc(S(=O)(=O)O)c1)c1ccccc1 | inactive | –
72 | CC(=O)c1ccc(OCC(=O)N2CCCCC2)cc1 | inactive | –
73 | CC(C)COC(=O)/C=C/c1ccccc1 | inactive | –
74 | CCCCCCCCCOCC1CO1 (stereo not drawn) | inactive | –
75 | CC1=NN(c2ccc(S(=O)(=O)O)cc2)C(=O)C1N=Nc1ccccc1 (stereo not drawn) | inactive | –
76 | O=C(/C=C/c1ccccc1)NCCO | inactive | –
77 | O=S(=O)(O)SSS(=O)(=O)O | inactive | –
78 | COc1cc([N+](=O)[O-])ccc1N | inactive | –
79 | CC(C)C(=O)Nc1cccc(C(F)(F)F)c1 | inactive | –
80 | CCNC(=O)/C=C/c1cccc(Br)c1 | inactive | –
81 | C1=C\CC/C=C\CC/1 | inactive | –
82 | O=C1c2ccccc2-c2ccccc21 | inactive | –
83 | CN(C1CCCCC1)S(=O)(=O)c1ccccc1N | inactive | –
84 | C=CCOCC(CO)(COCC=C)COCC=C | inactive | –
85 | Nc1ccc(/C=C/c2ccc(N)cc2S(=O)(=O)O)c(S(=O)(=O)O)c1 | – | -20.1% [at 0.349 µM]
86 | CCCCC(CC)CNC(=O)CC(C)OC(=O)CCC(=O)O (stereo not drawn) | inactive | –
87 | Cc1ccc2c(c1)c1c3n2CCNC3CCC1 (stereo not drawn) | 750 nM (active) | –
88 | CC(=O)c1ccc2c(c1)CCCC2 | inactive | –
